{"source": "PubChem BioAssay (Tox21)", "note": "Results filed as inconclusive are left out. Entries that show only a call come without a potency. The source made the active and inactive calls. The call rests on the fitted dose curve; in most records, active means well fitted inhibition curve with a large enough effect in the repeat runs; inconclusive means weak or mixed curves; inactive means flat fitted curve, though single readings scatter."}
{"molecular_target": "Luciferin 4-monooxygenase (Photinus pyralis) (UniProt P08659)", "sequence (P08659 whole entry, looked up)": "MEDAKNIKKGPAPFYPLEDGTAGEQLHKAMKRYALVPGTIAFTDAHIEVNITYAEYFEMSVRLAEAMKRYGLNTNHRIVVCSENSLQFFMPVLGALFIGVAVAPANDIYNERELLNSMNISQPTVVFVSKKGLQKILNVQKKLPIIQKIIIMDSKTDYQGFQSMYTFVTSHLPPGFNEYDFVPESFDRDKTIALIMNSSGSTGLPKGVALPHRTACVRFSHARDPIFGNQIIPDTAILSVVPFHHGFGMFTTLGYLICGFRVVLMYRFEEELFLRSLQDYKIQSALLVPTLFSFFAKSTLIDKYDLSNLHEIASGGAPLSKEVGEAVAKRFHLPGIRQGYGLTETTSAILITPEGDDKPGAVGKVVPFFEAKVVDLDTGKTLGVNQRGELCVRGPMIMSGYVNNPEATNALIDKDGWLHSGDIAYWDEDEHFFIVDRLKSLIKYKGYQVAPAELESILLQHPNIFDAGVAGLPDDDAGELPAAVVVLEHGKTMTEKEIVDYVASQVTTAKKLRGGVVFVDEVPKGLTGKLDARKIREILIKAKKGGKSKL", "assay": "qHTS assay to identify small molecule inhibitors of firefly luciferase (AID 1224835); further: nearly all actives have a fitted effect of over 25% in size", "conditions": "purified P. pyralis luciferase, luminescence inhibition; series mostly up to 115 µM", "excerpt": "U.S. Tox21 Program National Center for Advancing Translational Sciences [NCATS] NIH Chemical Genomics Center [NCGC] U.S. Environmental Protection Agency [EPA] National Institutes of Environmental Health Sciences [NIEHS] National Toxicology Program [NTP] U.S. Food and Drug Administration [FDA] Tox21 Assay Overview: Firefly (Photinus pyralis) luciferase is one of the most commonly used transcriptional reporters. Firefly luciferase reporter-gene assays are generally considered one of the most sensitive assay types (Wood, 1995; Wood, 1998). However, it was initially observed, in 1991, by Thompson et al., that compounds that resemble the substrates of firefly luciferase (FLuc) can act as competitive inhibitors of the enzyme, and that these compounds, upon interaction with luciferase in the cell, can actually stabilize the protein and increase its half-life. Previous profiling work by other groups to determine the prevalence of compounds that affect FLuc enzymatic activity (PubChem AID 411) identified that ~3% of the MLSMR library (then at ~72K) inhibited FLuc. […] Thus the Tox21 10K library is profiled for activity against FLuc using a biochemical assay of purified FLuc and KM concentrations of FLuc substrates (D-luciferin and ATP).\nThese assay plates were then treated with 23nL of compound or DMSO using a Kalypsys pin tool, which allows for delivery of a 6-point interplate titration of each compound to the assay plate (quantitative HTS.) 1 uL of firefly luciferase mix (containing 50 mM Tris acetate, pH 7.6, 0.04 uM P. pyralis luciferase, 0.01% Tween, 0.05% BSA and dH2O) was then delivered by FRD to each well. Luciferase activity was then measured using a ViewLux CCD imager."}
{"compound": "Cc1cccc(N(C)C)c1", "Potency": "inactive"}
{"compound": "CC(C)N=C(N)/N=C(\\N)Nc1ccc(Cl)cc1", "Potency": "inactive"}
{"compound": "CC(C(O)c1ccccc1)N(C)CCOC(c1ccccc1)c1ccccc1", "note": "(stereo not given)", "Potency": "inactive"}
{"compound": "CS(C)(=O)=O", "Potency": "inactive"}
{"compound": "O=C[C@H](O)[C@H](O)[C@H](O)CO", "Potency": "inactive"}
{"compound": "CC(C)c1ccccc1N", "Potency": "inactive"}
{"compound": "Clc1ccc(C(c2ccccc2Cl)C(Cl)Cl)cc1", "note": "(stereo not given)", "Potency": "inactive"}
{"compound": "CC(C)(C)CC(C)(C)c1ccccc1O", "Potency": "inactive"}
{"compound": "Cc1cn[nH]c1", "Potency": "inactive"}
{"compound": "O=C1NCN(c2ccccc2)C12CCN(CCCC(c1ccc(F)cc1)c1ccc(F)cc1)CC2", "Potency": "inactive"}
{"compound": "c1ccc2c(c1)CCC2", "Potency": "inactive"}
{"compound": "CO[C@H]1C=CO[C@@]2(C)Oc3c(C)c(O)c4c(O)c(cc(O)c4c3C2=O)NC(=O)/C(C)=C\\C=C/[C@H](C)[C@H](O)[C@@H](C)[C@@H](O)[C@@H](C)[C@H](OC(C)=O)[C@@H]1C", "Potency": "inactive"}
{"compound": "CC[N+](CC)(CC)Cc1ccccc1", "Potency": "inactive"}
{"compound": "CC(C)(C)c1n[nH]c(=O)n(N)c1=O", "Potency": "inactive"}
{"compound": "CC(=O)C=O", "Potency": "inactive"}
{"compound": "CCC(C)c1cc([N+](=O)[O-])cc([N+](=O)[O-])c1OC(=O)OC(C)C", "note": "(stereo not given)", "Potency": "inactive"}
{"compound": "CCCCCCCCCCCCCc1ccccc1", "Potency": "inactive"}
{"compound": "Cc1cccc(C)n1", "Potency": "inactive"}
{"compound": "O=C1OC(=O)c2ccc3c4c(ccc1c24)C(=O)OC3=O", "Potency": "inactive"}
{"compound": "CC(CN(C)C)CN1c2ccccc2CCc2ccccc21", "note": "(stereo not given)", "Potency": "inactive"}
{"compound": "O=C(c1ccccc1)c1cc(Cl)ccc1O", "Potency": "inactive"}
{"compound": "Cn1cnc2ncnc(N)c21", "Potency": "inactive"}
{"compound": "Cc1c(C(=O)O)cccc1[N+](=O)[O-]", "Potency": "inactive"}
{"compound": "CCN(CC)CCOC(=O)C1(C2CCCCC2)CCCCC1", "Potency": "inactive"}
{"compound": "OCCCS", "Potency": "inactive"}
{"compound": "CCCCCCCC/C=C\\CCCCCCCC(=O)NCc1ccc(O)c(OC)c1", "Potency": "inactive"}
{"compound": "CCCCCCCC(OC)OC", "Potency": "inactive"}
{"compound": "C=C(c1ccc(C(=O)O)cc1)c1cc2c(cc1C)C(C)(C)CCC2(C)C", "Potency": "inactive"}
{"compound": "CC(=O)Oc1ccc(C2(c3ccc(OC(C)=O)cc3)Oc3ccccc3NC2=O)cc1", "Potency": "inactive"}
{"compound": "CCC1(c2cnc[nH]2)Cc2ccccc2C1", "Potency": "inactive"}
{"compound": "N#CSCSc1nc2ccccc2s1", "Potency": "35.6 µM (active)"}
{"compound": "CC(C)c1ccc(O)c(C(C)C)c1", "Potency": "inactive"}
{"compound": "CC(=O)c1ccccc1N", "Potency": "inactive"}
{"compound": "CO[Si](CCCNCCNCCN)(OC)OC", "Potency": "inactive"}
{"compound": "O=C(O)CCCCCCC(=O)O", "Potency": "inactive"}
{"compound": "CCN(CC)c1cccc(C)c1", "Potency": "inactive"}
{"compound": "CCc1ccc(O)c(C(C)(C)C)c1", "Potency": "inactive"}
{"compound": "CC(C)=CCCC(C)O", "note": "(stereo not given)", "Potency": "inactive"}
{"compound": "COc1ccccc1OCCNCC(O)COc1cccc2[nH]c3ccccc3c12", "note": "(stereo not given)", "Potency": "inactive"}
{"compound": "CC1(C)C(=O)N(CO)C(=O)N1CO", "Potency": "inactive"}
